Assay results from PubChem BioAssay (NCATS).
Inconclusive results are not listed. Activity calls are given as the source filed them. Unless noted, calls follow the shape of the dose curve; as a rule, active = well fitted curve in either direction with a large enough effect (not every such curve was filed as active); inconclusive = small, poorly fitted or top-dose-only effect, or another doubt; inactive = flat fitted curve, though single readings scatter.

Legend:
[1] = biological target: Lysosomal acid glucosylceramidase (Homo sapiens) (UniProt P04062); assay: Glucocerebrosidase-p2 (AID 348; in the data active = potency below about 10 µM; also: potency is read from the fitted curve at half-maximal effect); details: purified GBA, blue fluorogenic substrate, 40 min
Method in brief: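 Normal human glucocerebrosidase (0.2 nM) with blue fluorogenic substrate (80 uM final) in citrate/phosphate pH 5.9 with 10mM sodium taurocholate, 0.01% tween-20; 40 min RT, NaOH/glycine stop; fluorescence Ex 365/Em 440; AC50 from a titration from 0.6 nM upwards.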

[2] = AP1 Signaling Pathway (AID 357); details: ME-180 AP-1-bla reporter, EGF-induced, beta-lactamase ratio, 5 h; at 7.69 µM (top of the series) unless noted;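 also: ME-180 reporter cells stimulated with EGF at its EC50 level; % is scaled to controls: 0 for no effect and ±100 for the full control effect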
Method in brief: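 Beta-lactamase reporter under AP-1 response element, ME-180 background. Stimulus: EC50 EGF. Compound exposure 5 h, 37 °C. Detection: CCF4, 2.5 h RT, 460/530 nm. Values: AC50 from titration.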

[3] = NFAT Signaling Pathway (AID 444); details: Jurkat NFAT-bla M1, carbachol, beta-lactamase ratio, 5 h; at 7.69 µM (top of the series) unless noted;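 also: carbachol stimulus at about its EC50 of 1 µM final; % is scaled to controls: 0 for no effect and ±100 for the full control effect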
Method in brief: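 Jurkat cells carrying an NFAT-driven β-lactamase reporter and co-transfected muscarinic M1 receptor were treated with compound plus carbachol (1 uM final, an EC50 level) for 5 h at 37 °C. CCF4 loading followed for 1 h at RT; 460/530 nm ratio gave %activity.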

[4] = Stat Signaling Pathway (AID 446); details: ME-180 (cervical carcinoma) SIE beta-lactamase reporter, IL-6 stimulated, 5 h; at 7.69 µM (top of the series) unless noted;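 also: ME-180 cervical cancer cells given 40 pM IL-6 alongside compound; SIE-controlled beta-lactamase reporter measured as 460/530 nm FRET emission ratio; % is scaled to controls: 0 for no effect and ±100 for the full control effect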
Method in brief: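 Compound effects on IL-6-induced STAT reporter activity were measured in ME-180 cells. After overnight culture, cells were co-treated with 40 pM IL-6 for 5 hrs before beta-lactamase substrate loading at room temperature.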

[5] = biological target: Glucocorticoid receptor (Homo sapiens) (UniProt P04150); assay: GR-GFP Redistribution (AID 450;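 active = compounds whose dose series gives a full or clear partial fitted curve of increased nuclear translocation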; also: potency is read from the fitted curve at half-maximal effect); details: U2OS GR-GFP nuclear translocation, laser cytometry, 2 h
[6] = biological target: Glucocorticoid receptor (Homo sapiens) (UniProt P04150); assay: GR-EFC Redistribution (AID 451; calls by dose curve; also: potency is read from the fitted curve at half-maximal effect); details: CHO-K1 GR-EFC translocation, beta-gal luminescence, 2 h
Method in brief: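 CHO-K1 cells stably expressing nuclear-localized β-gal enzyme acceptor and GR fused C-terminally to the enzyme donor fragment; ligand-driven nuclear translocation restores β-gal by complementation. Compounds titrated up to 46 uM final, 2 h at 37 °C; luminescence read.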

[7] = biological target: Mitogen-activated protein kinase 10 (Mus musculus) (UniProt Q61831); assay: JNK3 AlphaScreen Assay (AID 530); details: JNK3 lysate, c-Jun phosphorylation; series mostly up to 11.4 µM;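 also: kinase came from lysate of stimulated human HepG2 cells; signal reports phosphorylation of biotinylated GST-cJun 1-79 at Ser73 with 10 µM ATP; % is scaled to controls: 0 for no effect and ±100 for the full control effect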
Method in brief: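 Phosphorylation of biotinylated GST-cJun(1-79) at Ser73 is measured by AlphaScreen proximity luminescence. Enzyme is JNK3 in HepG2 lysates activated with interleukin-1beta and tumor necrosis factor alpha; ATP is 10 uM final.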

[8] = biological target: 3',5'-cyclic-AMP phosphodiesterase 4B (Homo sapiens) (UniProt Q07343); assay: qHTS Assay for Inhibitors of PDE-IV (AID 607; active = well fitted activation curve with a large enough effect in the main read-out, with a control signal flat, not every such curve was filed as active; also: % of control where 0% means no effect); details: HEK293 ACTOne CNG channel cells, membrane potential fluorescence; series mostly up to 22.9 µM
Method in brief: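 ACTOne HEK293 cells carry a modified cAMP-gated CNG channel and express endogenous PDE4; plated 1000 cells/well, compounds up to 22.9 uM final. Membrane-potential dye fluorescence (ex 535/em 590) was read; parental cells received 10 uM forskolin + 100 uM RO 20-1724.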

Sequence of 3',5'-cyclic-AMP phosphodiesterase 4B (Homo sapiens) (Q07343 whole entry, looked up): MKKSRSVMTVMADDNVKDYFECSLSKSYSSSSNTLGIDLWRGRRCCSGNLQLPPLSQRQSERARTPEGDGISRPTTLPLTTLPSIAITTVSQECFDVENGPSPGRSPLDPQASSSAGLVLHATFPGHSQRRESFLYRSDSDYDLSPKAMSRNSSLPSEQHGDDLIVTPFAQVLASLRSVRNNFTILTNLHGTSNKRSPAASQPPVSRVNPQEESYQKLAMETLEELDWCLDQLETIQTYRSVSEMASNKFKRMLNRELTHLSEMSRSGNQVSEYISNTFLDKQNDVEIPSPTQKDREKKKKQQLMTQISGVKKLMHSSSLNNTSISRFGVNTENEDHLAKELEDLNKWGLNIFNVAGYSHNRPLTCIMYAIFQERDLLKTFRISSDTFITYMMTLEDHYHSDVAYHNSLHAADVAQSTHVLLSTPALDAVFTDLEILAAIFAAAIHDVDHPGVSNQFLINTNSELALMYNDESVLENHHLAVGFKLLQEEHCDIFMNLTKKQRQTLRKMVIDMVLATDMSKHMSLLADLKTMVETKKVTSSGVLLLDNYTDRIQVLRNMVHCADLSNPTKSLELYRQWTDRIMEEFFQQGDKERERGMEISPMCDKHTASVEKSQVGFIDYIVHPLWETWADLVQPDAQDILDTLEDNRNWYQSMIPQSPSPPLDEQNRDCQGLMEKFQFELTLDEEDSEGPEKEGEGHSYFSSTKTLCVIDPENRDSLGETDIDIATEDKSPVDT
Sequence of Lysosomal acid glucosylceramidase (Homo sapiens) (P04062 whole entry, looked up): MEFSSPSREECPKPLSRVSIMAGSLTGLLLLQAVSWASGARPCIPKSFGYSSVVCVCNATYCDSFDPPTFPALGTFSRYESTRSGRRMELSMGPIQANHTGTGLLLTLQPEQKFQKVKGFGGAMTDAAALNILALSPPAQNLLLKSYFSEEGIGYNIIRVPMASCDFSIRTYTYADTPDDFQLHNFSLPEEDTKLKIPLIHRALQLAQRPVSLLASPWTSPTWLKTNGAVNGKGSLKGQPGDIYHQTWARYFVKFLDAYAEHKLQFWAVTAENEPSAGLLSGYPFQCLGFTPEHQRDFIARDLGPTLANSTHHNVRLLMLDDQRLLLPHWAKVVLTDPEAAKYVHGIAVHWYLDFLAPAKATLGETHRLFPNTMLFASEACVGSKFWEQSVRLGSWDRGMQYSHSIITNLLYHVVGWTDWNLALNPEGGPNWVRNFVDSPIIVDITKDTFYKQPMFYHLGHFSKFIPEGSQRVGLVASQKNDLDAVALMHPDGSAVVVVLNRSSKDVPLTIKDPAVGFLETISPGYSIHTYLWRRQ
Sequence of Glucocorticoid receptor (Homo sapiens) (P04150 whole entry, looked up, the tested form may be a part): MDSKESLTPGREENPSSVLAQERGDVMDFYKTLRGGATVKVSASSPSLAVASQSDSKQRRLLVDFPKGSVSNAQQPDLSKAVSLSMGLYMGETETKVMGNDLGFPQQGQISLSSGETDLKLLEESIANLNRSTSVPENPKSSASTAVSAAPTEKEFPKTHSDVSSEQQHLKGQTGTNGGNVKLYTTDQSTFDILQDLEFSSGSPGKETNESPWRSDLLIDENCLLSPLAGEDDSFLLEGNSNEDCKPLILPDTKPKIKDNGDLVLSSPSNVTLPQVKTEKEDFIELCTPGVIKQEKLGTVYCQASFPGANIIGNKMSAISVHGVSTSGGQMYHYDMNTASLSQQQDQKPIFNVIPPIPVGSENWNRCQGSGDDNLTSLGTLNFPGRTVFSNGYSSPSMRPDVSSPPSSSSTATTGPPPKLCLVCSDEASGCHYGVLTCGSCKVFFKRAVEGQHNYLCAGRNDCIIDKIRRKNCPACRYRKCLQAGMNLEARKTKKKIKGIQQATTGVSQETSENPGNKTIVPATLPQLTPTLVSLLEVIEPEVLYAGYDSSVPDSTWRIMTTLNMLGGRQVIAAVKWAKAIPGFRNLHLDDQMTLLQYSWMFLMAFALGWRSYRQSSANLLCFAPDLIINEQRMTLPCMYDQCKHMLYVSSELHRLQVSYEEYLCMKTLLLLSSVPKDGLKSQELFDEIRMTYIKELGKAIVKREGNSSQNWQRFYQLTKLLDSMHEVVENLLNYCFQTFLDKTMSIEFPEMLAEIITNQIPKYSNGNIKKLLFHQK

Cc1ccc(C)c([C@@H]2NC(=O)c3ccccc3N2)c1
inactive: Potency [1] > 11.4 µM | activity change, negative = inhibition [2] -2.78% | activity change, negative = inhibition [3] -14.2% | activity, negative = inhibition [4] -1.94% | Potency [5] > 46 µM | Potency [6] > 9.22 µM | Potency [7] | Potency [8]

COc1ccc(Oc2ncc3nc(-c4ccccc4)c(=O)n(CCC#N)c3n2)cc1
inactive: Potency [1] > 11.4 µM | activity change, negative = inhibition [2] -26.9% | activity change, negative = inhibition [3] -6.24% | activity, negative = inhibition [4] -6.05% | Potency [5] > 9.22 µM | Potency [6] > 46 µM | Potency [7] | Potency [8]

Nc1nc(-c2ccccc2)c(CC(=O)O)s1
inactive: Potency [1] > 11.4 µM | activity change, negative = inhibition [2] 0.597% | activity change, negative = inhibition [3] 18.8% | activity, negative = inhibition [4] 0.225% | Potency [5] > 46 µM | Potency [6] > 9.22 µM | Potency [7] | Potency [8]

O=C(O)C[C@@H](C(=O)O)C1c2ccccc2-c2ccccc21
inactive: Potency [1] > 11.4 µM | activity change, negative = inhibition [2] -0.496% | activity change, negative = inhibition [3] -1.69% | activity, negative = inhibition [4] -5.83% | Potency [5] > 46 µM | Potency [6] > 9.22 µM | Potency [7] | Potency [8]

O=C(O)Cc1cccc2c(=O)cc(-c3ccccc3)oc12
inactive: Potency [1] > 11.4 µM | activity change, negative = inhibition [2] -1.49% | activity change, negative = inhibition [3] -5.58% | activity, negative = inhibition [4] -3.42% | Potency [5] > 46 µM | Potency [6] > 9.22 µM | Potency [7] | Potency [8]

COc1cccc(CSCC(=O)O)c1
inactive: Potency [1] > 11.4 µM | activity change, negative = inhibition [2] -5.92% | activity change, negative = inhibition [3] 6.63% | activity, negative = inhibition [4] 6.95% | Potency [5] > 46 µM | Potency [6] > 9.22 µM | Potency [7] | Potency [8]

NCCOc1ccccn1
inactive: Potency [1] > 11.4 µM | activity change, negative = inhibition [2] 10% | activity change, negative = inhibition [3] 1.74% | activity, negative = inhibition [4] -2.14% | Potency [5] > 46 µM | Potency [6] > 9.22 µM | Potency [7] | Potency [8]

O=S(=O)(c1ccccc1)N1CCN(S(=O)(=O)c2ccccc2)c2ccccc21
inactive: Potency [1] > 11.4 µM | activity change, negative = inhibition [2] -16.4% | activity change, negative = inhibition [3] -13.6% | activity, negative = inhibition [4] -7.57% | Potency [5] > 46 µM | Potency [6] > 9.22 µM | Potency [7] | Potency [8]

Cc1cc(Cl)ccc1OCC(=O)Oc1c(Cl)c(Cl)c(Cl)c(Cl)c1Cl
inactive: Potency [1] > 11.4 µM | activity change, negative = inhibition [2] 0.808% | activity change, negative = inhibition [3] -13.6% | activity, negative = inhibition [4] -0.45% | Potency [5] > 46 µM | Potency [6] > 9.22 µM | Potency [7] | Potency [8]

O=C1CCC[C@H]1C(=O)Nc1ccc2ccccc2c1
inactive: Potency [1] > 11.4 µM | activity change, negative = inhibition [2] 7.06% | activity change, negative = inhibition [3] 16.2% | activity, negative = inhibition [4] 8.65% | Potency [5] > 46 µM | Potency [6] > 9.22 µM | Potency [7] | Potency [8]

CC(C)(CCC(C)(C)c1ccccc1)c1ccccc1
inactive: Potency [1] > 11.4 µM | activity change, negative = inhibition [2] -0.999% | activity change, negative = inhibition [3] 5.11% | activity, negative = inhibition [4] -2.84% | Potency [5] > 46 µM | Potency [6] > 9.22 µM | Potency [7] | Potency [8]

CC(=O)Nc1c(C)cc(OCC(=O)O)cc1C
inactive: Potency [1] > 11.4 µM | activity change, negative = inhibition [2] -0.915% | activity change, negative = inhibition [3] 19.3% | activity, negative = inhibition [4] 12.5% | Potency [5] > 46 µM | Potency [6] > 9.22 µM | Potency [7] | Potency [8]

Cc1ccn2c(CCc3nnc4cc(C)ccn34)nnc2c1
inactive: Potency [1] > 11.4 µM | activity change, negative = inhibition [2] 2.24% | activity change, negative = inhibition [3] 11% | activity, negative = inhibition [4] -6.72% | Potency [5] > 46 µM | Potency [6] > 9.22 µM | Potency [7] | Potency [8]

O=C(O)c1ccncc1.O=C(O)c1ccncc1.[NH2-].[NH2-].[Pt]
inactive: Potency [1] > 11.4 µM | activity change, negative = inhibition [2] -4.3% | activity change, negative = inhibition [3] 8.19% | activity, negative = inhibition [4] 2.8% | Potency [5] > 46 µM | Potency [6] > 9.22 µM | Potency [7] | Potency [8]

O=C(O)Cc1c[nH]c2ccc(F)cc12
inactive: Potency [1] > 11.4 µM | activity change, negative = inhibition [2] 0.0381% | activity change, negative = inhibition [3] 24.2% | activity, negative = inhibition [4] 5.52% | Potency [5] > 46 µM | Potency [6] > 9.22 µM | Potency [7] | Potency [8]

Cc1cc2ncn(CC(=O)O)c2cc1C
inactive: Potency [1] > 11.4 µM | activity change, negative = inhibition [2] -4.54% | activity change, negative = inhibition [3] 1.45% | activity, negative = inhibition [4] 8.76% | Potency [5] > 46 µM | Potency [6] > 9.22 µM | Potency [7] | Potency [8]

CC(C)C1=C[C@@]23CC[C@@H]4[C@](C)(CCC[C@@]4(C)C(=O)O)[C@@H]2C[C@@H]1[C@@H](C(=O)O)[C@@H]3C(=O)O
inactive: Potency [1] > 11.4 µM | activity change, negative = inhibition [2] 1.99% | activity change, negative = inhibition [3] 4.67% | activity, negative = inhibition [4] 5.23% | Potency [5] > 46 µM | Potency [6] > 9.22 µM | Potency [7] | Potency [8]
